Screens as filed in PubChem BioAssay.
D1 agonist = Allosteric Agonists of the Human D1 Dopamine Receptor: qHTS. D(1A) dopamine receptor (Homo sapiens), P21728. HEK293 T-REx D1 cells, calcium flux, agonist mode. activation, % at 2 µM. 360,000 tested, 1% active; in the data active = activation above about 30%; also: 0% is about no effect
Target sequence (P21728 whole entry, looked up): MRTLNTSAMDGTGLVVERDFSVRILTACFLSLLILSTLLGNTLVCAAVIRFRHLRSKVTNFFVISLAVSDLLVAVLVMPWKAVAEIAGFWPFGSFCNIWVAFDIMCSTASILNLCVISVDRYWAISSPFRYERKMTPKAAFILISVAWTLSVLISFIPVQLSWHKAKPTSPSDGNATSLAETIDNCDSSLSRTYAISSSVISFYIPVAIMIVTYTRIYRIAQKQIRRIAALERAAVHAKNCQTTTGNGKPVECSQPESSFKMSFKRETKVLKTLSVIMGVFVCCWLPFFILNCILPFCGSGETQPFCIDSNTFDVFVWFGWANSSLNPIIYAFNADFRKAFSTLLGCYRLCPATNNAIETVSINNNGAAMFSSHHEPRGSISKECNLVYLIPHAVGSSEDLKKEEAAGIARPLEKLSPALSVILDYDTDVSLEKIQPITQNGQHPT
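Agonism was scored from calcium flux recorded over 180 s (1 read/s) after pintool compound addition, following a 10-cycle baseline. Cells were inducible force-coupled HEK293 TREx D1, plated overnight at 30 C and loaded with no-wash calcium dye.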
D1 potentiator = Potentiators of Human D1 Dopamine Receptor: qHTS; D(1A) dopamine receptor (Homo sapiens), P21728; HEK293 TREx D1 cells, calcium flux, dopamine EC20 potentiation; potentiation, % at 10 µM; 360,000 tested, 0.036% active; AID 504651, 2011; in the data active = potentiation above about 30%; also: 0% is about no effect
GALK inhibitor = qHTS Assay for Inhibitors of Human Galactokinase (GALK); P51570; Purified GALK, Kinase-Glo residual ATP luminescence; Potency, µM (series often up to 57.5 µM), without a hit: at the top dose activity change, negative = inhibition, most hits filed as inhibitors; 270,000 tested, 0.007% active; AID 1868, 2009; also: potency is read from the fitted curve at half-maximal effect; % is scaled to controls: 0 for no effect and ±100 for the full control effect
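Human GALK (5 nM) with 35 uM ATP and 100 uM galactose in 20 mM HEPES pH 8.0, 5 mM MgCl2, 60 mM NaCl, 1 mM DTT, 0.01% BSA. After 1 h at room temperature, leftover ATP was read by Kinase-Glo Plus luminescence.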
D1 antag = Antagonist of Human D 1 Dopamine Receptor: qHTS. D(1A) dopamine receptor (Homo sapiens), P21728. HEK293 TREx D1 cells, calcium flux, dopamine EC80; stronger effect = lower value. activity change, negative = inhibition, % at 10 µM. 360,000 tested, 3.2% active. AID 504652, 2011; in the data active = activity change below about -30%; also: % is scaled to controls: 0 for no effect and ±100 for the full control effect
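Using tetracycline-induced force-coupled D1 Hek293 cells and a calcium dye, signals were followed for 180 s after compound, then for 180 s after EC80 dopamine, to detect inhibitors.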
Eya2 inh = qHTS Assay for Inhibitors of the Phosphatase Activity of Eya2; Potency, µM (top dose mostly 76.9 µM), inactives show at the top dose activity, negative = inhibition, actives largely listed as inhibitors; AID 488837, 2010; 330,000 tested, 0.006% active; recombinant Eya2, OMFP fluorescence dephosphorylation (OMFP is methylfluorescein phosphate); Protein phosphatase EYA2 (Homo sapiens), O00167; also: potency is read from the fitted curve at half-maximal effect; % is scaled to controls: 0 for no effect and ±100 for the full control effect
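Eya2 (0.2 uM) preincubated 10 min at ambient with compound, then OMFP substrate added at 50 uM; 10 min reaction in 50 mM HEPES pH 7.5, 50 mM NaCl, 5 uM MgCl2, 0.05% BSA, 1 mM DTT. Fluorescence read at Ex 485/Em 525 nm.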
USP2a block = qHTS Assay for Inhibitors of Ubiquitin-specific Protease USP2a Using CHOP2 as the Reporter | USP2 core, Ub-CHOP2 coupled fluorogenic reporter, 485/531 | Potency, µM (series often up to 38.3 µM), for inactives: top-dose activity change, negative = inhibition, hits mostly inhibitors | 330,000 tested, 0.01% active;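 also: potency is read from the fitted curve at half-maximal effect; plate controls were DMSO wells for no effect and full inhibition by NEM control for full effect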
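USP2 core (10nM final) preincubated 30min RT with compound in 20mM Tris-HCl pH 8.0, 2mM CaCl2, 2mM beta-mercaptoethanol, 0.05% CHAPS; 25nM Ub-CHOP2 plus 25nM reporter substrate added, fluorescence (Ex485/Em531) read after 60min.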
Starred values were filed as active, the others as inactive; ? = inconclusive; · = no result given; ! = a repeat was not active; [ ] = another dose, or the depositor's remark. Shown are actives, neighbours in structure and some others; about 3.9% of the full set was active somewhere. Unless noted, calls follow the shape of the dose curve; as a rule, active = well fitted inhibition curve with a large enough effect; inconclusive = small, poorly fitted or top-dose-only effect, or effect the other way; inactive = flat fitted curve, though single readings scatter.

SMILES	D1 agonist	D1 potentiator	GALK inhibitor	D1 antag	Eya2 inh	USP2a block
COc1ccc(C)cc1-n1nnnc1SCC(=O)NC(=O)NCc1ccco1	2.1	-2.1	-0.3%	-36.6*	-31.9%	-2.9%
NS(=O)(=O)c1ccc(CCNC(=O)C(=O)c2cn(CC(=O)N3CCOCC3)c3ccccc23)cc1	0.6	2.8	-2.0%	-4.7	8.4%	2.8%
COc1ccc([C@]23Cc4cc(C#N)ccc4C(O2)C2=C(CC4(CCCCC4)OC2=O)O3)cc1	1.9	1.9	·	1.0	14.3%[15.4 µM]	-0.7%[7.66 µM]
CCOC(=O)C1CCCN(Cc2c(Cl)cccc2Cl)C1 (stereo not drawn)	1.7	-6.6	5.9%	-35.6*	·	·
N#Cc1nc(Nc2cccc3ccccc23)nc(NC2CCCC2)n1	8.3	-6.7	·	-34.8*	·	·
CC(=O)Nc1nonc1-c1nnc(SCC(=O)Nc2cccc(C)c2C)n1-c1ccccc1	-0.2	2.9	·	7.4	·	·
Cc1cccc(OCC(=O)N/N=C\c2cn(C)c3ccccc23)c1	21.9	-1.1	6.1%	-34.1*	-10.1%	-2.8%
O=C(O)CCc1ccc(-c2ccccc2)n1CC(=O)Nc1ccccc1C(F)(F)F	3.9	-0.7	·	-11.4	·	·
CCc1ccc(NC(=O)CC2C(=O)N(c3cccc(C)c3)C(=O)N2Cc2ccc(F)cc2)cc1 (stereo not drawn)	2.6	-2.6	·	-4.2	·	·
O=C(Cn1cc(S(=O)(=O)Cc2ccc(F)cc2)c2ccccc21)NCc1ccccc1Cl	35.7*	1.4	·	-22.0	·	·
Cc1ccc(NS(=O)(=O)c2ccc(C(=O)OCC(=O)Nc3cc(C)on3)cc2)cc1	44.3*	0.1	3.3%	-6.1	-11.1%	-0.9%
COC(=O)c1scc(-c2ccc(C)cc2)c1S(=O)(=O)Nc1cc(OC)c(OC)c(OC)c1	-0.2	0.2	·	17.1	·	·
COc1ccc(N(C)S(=O)(=O)c2cccc(C(=O)NC3=NCCS3)c2)cc1	8.6	-11.3	3.4%	-39.1*	-13.1%	-0.1%
COC(=O)c1ccc(OCC2c3cc(OC)c(OC)cc3CCN2C(=O)c2ccccc2C)cc1 (stereo not drawn)	-1.3	-1.6	·	-10.7	·	·
O=S(=O)(c1ccc(C(F)(F)F)cc1)N1CCN(S(=O)(=O)c2ccc3c(c2)OCCO3)CC1	-1.1	6.6	·	10.9	·	·
CCc1ccccc1Nc1sc(C(=O)c2cccc(OC)c2)c(N)c1S(=O)(=O)c1ccccc1	13.1	-1.1	·	11.4	·	·
COc1ccc2c(c1)c(=O)c(C(=O)c1ccc(F)cc1)cn2CC(=O)Nc1ccc2c(c1)OCCO2	5.5	0.1	·	15.3	·	·
Cn1ncc(-c2ccno2)c1C(=O)O	37.4*	-0.3	-3.0%	-6.3	1.1%	3.6%
CCN1C(=O)/C(=C2/C=CC=CN2C)SC1=S	1.9	-1.1	-2.8%	-32.8*	-6.5%	-2.6%
CC(C)(C)OC(=O)N[C@@H](C(=O)OC(C)(C)C)c1ccccc1	-0.9	-6.3	·	-35.0*	-24.1%	0.2%
CCCOc1ccc(NC(=O)CC2C(=O)N(CC)C(=S)N2CCCN2CCN(Cc3ccccc3)CC2)cc1 (stereo not drawn)	13.2	-6.7	4.6%	-33.9*	-28.2%	-11.6%
O=C(OCC(=O)N1CCCc2ccccc21)c1cnc(Cl)c(Cl)c1	41.2*	0.1	-2.6%	4.3	-4.1%	-1.2%
COC(=O)CSc1nnc(-c2cnccn2)n1C	1.1	-0.3	0.0%	3.4	-8.6%	-0.6%
O=C(Nc1nnc(-c2cccs2)o1)c1cccc(Oc2ccccc2)c1	85.0*	-6.0	1.6%	-16.3	-0.1%	?
O=C(O)c1cc(N2N=C(C(F)(F)F)/C(=C/C=C/c3ccco3)C2=O)ccc1Cl	8.2	-2.4	-17.5%	0.6	-24.4%	10µM*
SMILES	D1 agonist	D1 potentiator	GALK inhibitor	D1 antag	Eya2 inh	USP2a block
CCCSCCCNC(=O)C1CCN(C(=O)c2cc3sccc3n2C)CC1	4.0	-5.8	·	-16.6	·	·
CCOC(=O)c1c(S(=O)(=O)N2CCC(C(=O)Nc3ccc(OCC)cc3)CC2)c(C)n(C)c1C	-0.5	-1.4	·	11.9	·	·
O=C(O)CCc1ccc(-c2ccccc2)n1CC(=O)Nc1cccc(C(F)(F)F)c1	1.0	-8.9	-0.3%	-65.3*	-4.4%	0.5%
COc1ccc(NC(=S)N(Cc2ccc(C)cc2)Cc2ccccn2)cc1	0.5	-3.0	4.4%	-30.6*	3.7%	2.2%
COc1ccc(CCNC(=O)Cn2c(C)c3cnn(-c4ccccc4)c(=O)c3c2C)cc1OC	-0.6	-3.3	·	4.3	·	·
Cc1cc(C)cc(NC(=O)C(=O)NCCCN2CCOCC2)c1	-0.8	1.6	6.8%	-79.0*!	-9.3%	1.9%
COc1ccc(/C=C2\SC(c3ccc(C)cc3)=NC2=O)cc1OC	53.4*	-4.5	-2.3%	-6.1	6.3%	0.8%
Cc1ccc(SCc2ccc(C(=O)Nc3nccs3)o2)cc1	5.7	1.5	-3.2%	-10.5	6.8%	-1.4%
CCOC(=O)c1ccc(NC(=O)Nc2ccon2)cc1	8.7	-2.1	4.2%	-11.2	8.9%	-1.2%
C/C(=N\NC(=S)NCCc1ccccc1)c1ccc(O)cc1O	19.6	·	-0.3%	-39.1*	7.8%	2.7%
Cc1cc(C)n(C(=O)CCCC(=O)n2nc(C)cc2C)n1	2.2	-10.4	5.4%	-31.6*	20.1%	3.4%
O=S(=O)(c1cccc(C(F)(F)F)c1)N1CCC(Oc2ccc(-n3cnnn3)cc2)CC1	3.3	-1.8	·	-18.5	·	·
CC(C)c1cnc2c(c1SCC(=O)Nc1ccccc1C(F)(F)F)c(=O)n(C)c(=O)n2C	0.3	-1.9	·	6.0	·	·
CC1(C(=O)Nc2cccc(C(F)(F)F)c2)Cc2ccccc2C(=O)O1 (stereo not drawn)	15.4	0.1	·	28.5	·	·
CCN1CCN(c2ccc(NC(=O)c3ccc(F)cc3)cc2Cl)CC1	13.2	-16.6	-2.3%	-39.8*	0.8%	9.3%
COc1cccc(/C=C2\SC(=S)N(CCCC(=O)N3CCCCC3CCO)C2=O)c1 (stereo not drawn)	8.1	2.6	-5.7%	9.0	6.5%	-2.3%
CCOC(=O)c1sc(N2C(=O)c3oc4ccccc4c(=O)c3C2c2ccc(C(C)(C)C)cc2)nc1C (stereo not drawn)	-0.3	-4.5	·	5.7	·	·
CSc1ccc2c(c1)C(N1CCN(C)CC1)Cc1ccccc1S2 (stereo not drawn)	23.6	-2.5	10.2%	-86.9*	-7.1%	3.2%
Cc1ccc(C(=O)Nc2cccc(C(=O)O)c2)cc1S(=O)(=O)N1CCCC1	-2.9	2.6	·	-39.6*	·	·
O=C(COc1ccc(S(=O)(=O)NC2CCCCC2)cc1)NC1CCCC1	4.4	-2.2	-0.2%	-42.9*	-5.7%	-0.7%
CN1CCN(C(CNC(=O)Nc2ccc(Cl)cc2)c2ccc(F)cc2)CC1 (stereo not drawn)	1.9	-13.9	-3.4%	-14.0	-2.0%	2.1%
Cc1ccc(NC(=O)CSc2ncc3c(n2)-c2ccccc2N(Cc2cccc(F)c2)S3(=O)=O)cc1F	5.4	-2.9	·	0.8	·	·
